{"source": "PubChem BioAssay AID1159580", "about": "(chemical genetic matrix, 2015)", "test": "chemical genetic growth profiling, strain panel (AID 1159580);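 also: tested at 20 µM; growth read once vehicle control cultures reached saturation at 30 °C; 1 = growth at the plate median or of vehicle wells; lower values mean less growth of the strain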", "conditions": "S. cerevisiae deletion strains, growth OD", "note": "The whole screen tested about 5,500 compounds, of which about 2,000 (36%) were called active. Another 18% or so got no clear call; they are omitted. This is one part of the list. Unmarked numbers belong to inactive results. Rule as the data show it: active = normalized growth mostly below about 0.91 (no sharp cut-off); inconclusive = no clear call, values can overlap the other calls; inactive = mostly above about 0.92."}
{"compound": "O=C(O)CN(CC(=O)O)Cc1cc2c(-c3ccccc3C(=O)O)c3cc(CN(CC(=O)O)CC(=O)O)c(=O)cc-3oc2cc1O", "values": [{"measurement": "normalized growth", "setting": "locus YAL013W, strain DEP1, hits give low values", "result": 1}, {"measurement": "normalized growth", "setting": "locus YAL021C, strain ccr4, hits give low values", "result": 0.934}, {"measurement": "normalized growth", "setting": "locus YAL026C, strain drs2, hits give low values", "result": "0.904 (active)"}, {"measurement": "normalized growth", "setting": "locus YAL030W, strain snc1, hits give low values", "result": 0.962}, {"measurement": "normalized growth", "setting": "locus YBL061C, strain skt5, hits give low values", "result": 0.965}, {"measurement": "normalized growth", "setting": "locus YBR009C, strain hhf1, hits give low values", "result": 0.931}, {"measurement": "normalized growth", "setting": "locus YBR021W, strain FUR4, hits give low values", "result": 0.981}, {"measurement": "normalized growth", "setting": "locus YBR023C, strain chs3, hits give low values", "result": 0.981}, {"measurement": "normalized growth", "setting": "locus YBR171W, strain sec66, hits give low values", "result": 0.965}, {"measurement": "normalized growth", "setting": "locus YBR229C, strain ROT2, hits give low values", "result": 1.01}, {"measurement": "normalized growth", "setting": "locus YBR231C, strain swc5, hits give low values", "result": 0.943}, {"measurement": "normalized growth", "setting": "locus YBR279W, strain paf1, hits give low values", "result": 0.967}, {"measurement": "normalized growth", "setting": "locus YCL011C, strain gbp2, hits give low values", "result": 0.962}, {"measurement": "normalized growth", "setting": "locus YCL016C, strain dcc1, hits give low values", "result": 0.976}, {"measurement": "normalized growth", "setting": "locus YCL029C, strain bik1, hits give low values", "result": 1.02}, {"measurement": "normalized growth", "setting": "locus YCL061C, strain MRC1, hits give low values", "result": 0.937}, {"measurement": "normalized growth", "setting": "locus YCL069W, strain vba3, hits give low values", "result": 0.975}, {"measurement": "normalized growth", "setting": "locus YCR088W, strain abp1, hits give low values", "result": 0.995}, {"measurement": "normalized growth", "setting": "locus YDL005C, strain med2, hits give low values", "result": 0.982}, {"measurement": "normalized growth", "setting": "locus YDL035C, strain GPR1, hits give low values", "result": 0.997}, {"measurement": "normalized growth", "setting": "locus YDL040C, strain nat1, hits give low values", "result": 0.964}, {"measurement": "normalized growth", "setting": "locus YDL074C, strain BRE1, hits give low values", "result": 0.991}, {"measurement": "normalized growth", "setting": "locus YDL101C, strain DUN1, hits give low values", "result": 1.01}, {"measurement": "normalized growth", "setting": "locus YDL134C, strain PPH21, hits give low values", "result": 1.01}, {"measurement": "normalized growth", "setting": "locus YDL185W, strain tfp1, hits give low values", "result": 0.986}, {"measurement": "normalized growth", "setting": "locus YDL192W, strain arf1, hits give low values", "result": 1.02}, {"measurement": "normalized growth", "setting": "locus YDR001C, strain nth1, hits give low values", "result": 0.965}, {"measurement": "normalized growth", "setting": "locus YDR069C, strain doa4, hits give low values", "result": 0.951}, {"measurement": "normalized growth", "setting": "locus YDR101C, strain arx1, hits give low values", "result": 1.01}, {"measurement": "normalized growth", "setting": "locus YDR137W, strain rgp1, hits give low values", "result": "0.829 (active)"}, {"measurement": "normalized growth", "setting": "locus YDR150W, strain NUM1, hits give low values", "result": 1.02}, {"measurement": "normalized growth", "setting": "locus YDR159W, strain sac3, hits give low values", "result": 0.96}, {"measurement": "normalized growth", "setting": "locus YDR162C, strain NBP2, hits give low values", "result": 0.984}, {"measurement": "normalized growth", "setting": "locus YDR195W, strain ref2", "result": 1.04}, {"measurement": "normalized growth", "setting": "locus YDR297W, strain sur2, hits give low values", "result": 0.951}, {"measurement": "normalized growth", "setting": "locus YDR318W, strain mcm21, hits give low values", "result": 1.02}, {"measurement": "normalized growth", "setting": "locus YDR334W, strain swr1, hits give low values", "result": 0.955}, {"measurement": "normalized growth", "setting": "locus YDR335W, strain msn5, hits give low values", "result": 0.932}, {"measurement": "normalized growth", "setting": "locus YDR388W, hits give low values", "result": 1.02}, {"measurement": "normalized growth", "setting": "locus YDR392W, strain spt3, hits give low values", "result": 0.914}, {"measurement": "normalized growth", "setting": "locus YDR502C, strain sam2, hits give low values", "result": 1.02}, {"measurement": "normalized growth", "setting": "locus YEL003W, strain gim4, hits give low values", "result": 0.948}, {"measurement": "normalized growth", "setting": "locus YEL037C, strain rad23, hits give low values", "result": 0.971}, {"measurement": "normalized growth", "setting": "locus YEL061C, strain CIN8 (second series), hits give low values", "result": 0.963}, {"measurement": "normalized growth", "setting": "locus YEL061C, strain CIN8, hits give low values", "result": 1}, {"measurement": "normalized growth", "setting": "locus YER015W, strain faa2, hits give low values", "result": "0.897 (active)"}, {"measurement": "normalized growth", "setting": "locus YER016W, strain bim1, hits give low values", "result": 0.986}, {"measurement": "normalized growth", "setting": "locus YER110C, hits give low values", "result": 1.03}, {"measurement": "normalized growth", "setting": "locus YER111C, strain swi4, hits give low values", "result": 0.934}, {"measurement": "normalized growth", "setting": "locus YER155C, strain BEM2 (second series), hits give low values", "result": 1}, {"measurement": "normalized growth", "setting": "locus YER155C, strain BEM2, hits give low values", "result": 1}, {"measurement": "normalized growth", "setting": "locus YER167W, strain BCK2, hits give low values", "result": 1.02}, {"measurement": "normalized growth", "setting": "locus YFR010W, strain ubp6, hits give low values", "result": 0.992}, {"measurement": "normalized growth", "setting": "locus YGL078C, strain dbp3, hits give low values", "result": 1.02}, {"measurement": "normalized growth", "setting": "locus YGL086W, strain mad1, hits give low values", "result": 1.01}, {"measurement": "normalized growth", "setting": "locus YGL167C, strain pmr1, hits give low values", "result": 0.967}, {"measurement": "normalized growth", "setting": "locus YGL173C, strain kem1, hits give low values", "result": 0.939}, {"measurement": "normalized growth", "setting": "locus YGL227W, strain vid30, hits give low values", "result": 0.977}, {"measurement": "normalized growth", "setting": "locus YGL240W, strain doc1, hits give low values", "result": 0.977}, {"measurement": "normalized growth", "setting": "locus YGL248W, strain PDE1, hits give low values", "result": 1.01}, {"measurement": "normalized growth", "setting": "locus YGL253W, strain hxk2, hits give low values", "result": 0.934}, {"measurement": "normalized growth", "setting": "locus YGR078C, strain PAC10, hits give low values", "result": 0.997}, {"measurement": "normalized growth", "setting": "locus YGR135W, strain pre9, hits give low values", "result": 1}, {"measurement": "normalized growth", "setting": "locus YGR229C, strain SMI1, hits give low values", "result": 0.976}, {"measurement": "normalized growth", "setting": "locus YGR252W, strain gcn5, hits give low values", "result": 1.05}, {"measurement": "normalized growth", "setting": "locus YHR013C, strain ard1, hits give low values", "result": 0.963}, {"measurement": "normalized growth", "setting": "locus YHR027C, strain rpn1, hits give low values", "result": "0.874 (active)"}, {"measurement": "normalized growth", "setting": "locus YHR030C, strain SLT2, hits give low values", "result": 1}, {"measurement": "normalized growth", "setting": "locus YHR079C, strain IRE1 (second series), hits give low values", "result": 1.02}, {"measurement": "normalized growth", "setting": "locus YHR094C, strain hxt1, hits give low values", "result": 1.01}, {"measurement": "normalized growth", "setting": "locus YHR129C, strain ARP1, hits give low values", "result": 0.997}, {"measurement": "normalized growth", "setting": "locus YHR142W, strain chs7, hits give low values", "result": 0.945}, {"measurement": "normalized growth", "setting": "locus YHR200W, strain rpn10, hits give low values", "result": 1.02}, {"measurement": "normalized growth", "setting": "locus YIL066C, strain RNR3, hits give low values", "result": 0.992}, {"measurement": "normalized growth", "setting": "locus YIL073C, strain SPO22, hits give low values", "result": 1.08}, {"measurement": "normalized growth", "setting": "locus YIL125W, strain kgd1, hits give low values", "result": 1.01}, {"measurement": "normalized growth", "setting": "locus YIR030C, strain dcg1, hits give low values", "result": 1.02}, {"measurement": "normalized growth", "setting": "locus YJL092W, strain hpr5, hits give low values", "result": 0.977}, {"measurement": "normalized growth", "setting": "locus YJL095W, strain BCK1 (second series), hits give low values", "result": 0.961}, {"measurement": "normalized growth", "setting": "locus YJL095W, strain BCK1, hits give low values", "result": 0.976}, {"measurement": "normalized growth", "setting": "locus YJL115W, strain asf1, hits give low values", "result": 0.947}, {"measurement": "normalized growth", "setting": "locus YJL129C, strain trk1, hits give low values", "result": 0.911}, {"measurement": "normalized growth", "setting": "locus YJL134W, strain LCB3, hits give low values", "result": 1.01}, {"measurement": "normalized growth", "setting": "locus YJL154C, strain vps35, hits give low values", "result": 0.984}, {"measurement": "normalized growth", "setting": "locus YJL164C, strain tpk1, hits give low values", "result": 0.929}, {"measurement": "normalized growth", "setting": "locus YJL166W, strain qcr8, hits give low values", "result": 0.969}, {"measurement": "normalized growth", "setting": "locus YJL168C, strain set2, hits give low values", "result": 1.01}, {"measurement": "normalized growth", "setting": "locus YJL187C, strain SWE1 (second series), hits give low values", "result": 0.992}, {"measurement": "normalized growth", "setting": "locus YJL187C, strain SWE1, hits give low values", "result": 0.963}]}
